According to PubChem BioAssay AID1159580 (chemical genetic matrix, 2015):
About 2,000 (36%) of roughly 5,500 compounds were called active. Inconclusive results (about 18%) are left out. No stated cut-off is given here; in the data, active means normalized growth mostly below about 0.91 (no sharp cut-off); inconclusive means no clear call, values can overlap the other calls; inactive means mostly above about 0.92. This is one part of the list.

Assay: chemical genetic growth profiling, strain panel (AID 1159580);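 further: tested at 20 µM; growth read once vehicle control cultures reached saturation at 30 °C; 1 = growth at the plate median or of vehicle wells; lower values mean less growth of the strain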
Conditions: S. cerevisiae deletion strains, growth OD

Measured: normalized growth

N#C/C(=N/Nc1ccc(F)cc1)S(=O)(=O)c1ccc(Cl)cc1
inactive: locus YAR019C, strain CDC15, active compounds read low 0.976 | locus YBL105C, strain PKC1, active compounds read low 0.97 | locus YBR135W, strain CKS1, active compounds read low 0.965 | locus YBR136W, strain MEC1, active compounds read low 0.969 | locus YBR160W, strain CDC28, active compounds read low 0.965 | locus YDL017W, strain CDC7, active compounds read low 0.972 | locus YDL028C, strain MPS1, active compounds read low 0.971 | locus YDL101C, strain DUN1, active compounds read low 0.974 | locus YDL108W, strain KIN28, active compounds read low 0.957 | locus YDL132W, strain cdc53, active compounds read low 0.966 | locus YDL214C, strain PRR2, active compounds read low 0.94 | locus YDR052C, strain DBF4, active compounds read low 0.964 | locus YDR054C, strain cdc34, active compounds read low 0.976 | locus YDR226W, strain ADK1, active compounds read low 0.963 | locus YDR477W, strain SNF1, active compounds read low 0.961 | locus YER123W, strain YCK3, active compounds read low 0.922 | locus YER133W, strain GLC7, active compounds read low 0.968 | locus YFL009W, strain cdc4, active compounds read low 0.978 | locus YFL029C, strain CAK1, active compounds read low 0.973 | locus YFR003C, strain YPI1, active compounds read low 0.974 | locus YFR019W, strain FAB1, active compounds read low 0.912 | locus YFR028C, strain CDC14, active compounds read low 0.959 | locus YGR040W, strain KSS1, active compounds read low 0.94 | locus YGR052W, strain FMP48, active compounds read low 0.952 | locus YGR092W, strain DBF2, active compounds read low 0.912 | locus YHR030C, strain SLT2, active compounds read low 0.982 | locus YHR079C, strain IRE1, active compounds read low 0.993 | locus YHR082C, strain KSP1, active compounds read low 0.994 | locus YHR205W, strain SCH9, active compounds read low 0.907 | locus YIL147C, strain SLN1, active compounds read low 0.976 | locus YJL095W, strain BCK1, active compounds read low 0.926 | locus YJL128C, strain PBS2, active compounds read low 0.942 | locus YJL157C, strain FAR1, active compounds read low 0.953 | locus YJR016C, strain ILV3, active compounds read low 0.977 | locus YJR066W, strain TOR1 (second series), active compounds read low 0.924 | locus YJR066W, strain TOR1, active compounds read low 0.996 | locus YKL048C, strain ELM1, active compounds read low 0.932 | locus YKL067W, strain YNK1, active compounds read low 0.96 | locus YKL101W, strain HSL1, active compounds read low 0.93 | locus YKL193C, strain SDS22, active compounds read low 0.978 | locus YKL203C, strain TOR2, active compounds read low 0.99 | locus YLR113W, strain HOG1, active compounds read low 0.941 | locus YLR133W, strain CKI1, active compounds read low 0.942 | locus YLR403W, strain SFP1, active compounds read low 0.899 | locus YML070W, strain DAK1, active compounds read low 0.939 | locus YMR001C, strain CDC5, active compounds read low 0.975 | locus YMR205C, strain PFK2 (second series), active compounds read low 0.96 | locus YMR277W, strain FCP1, active compounds read low 0.979 | locus YNL006W, strain LST8, active compounds read low 0.989 | locus YNL020C, strain ARK1, active compounds read low 0.946 | locus YNL161W, strain CBK1, active compounds read low 0.966 | locus YNL183C, strain NPR1, active compounds read low 0.988 | locus YNL207W, strain RIO2, active compounds read low 0.969 | locus YNL222W, strain SSU72, active compounds read low 0.977 | locus YNL307C, strain MCK1 (second series), active compounds read low 0.912 | locus YOL078W, strain AVO1, active compounds read low 0.97 | locus YOL136C, strain PFK27, active compounds read low 0.905 | locus YOR061W, strain CKA2, active compounds read low 0.979 | locus YOR119C, strain RIO1, active compounds read low 0.998 | locus YOR231W, strain MKK1, active compounds read low 0.953 | locus YOR329C, strain SCD5, active compounds read low 0.975 | locus YPL031C, strain PHO85, active compounds read low 0.954 | locus YPL153C, strain RAD53, active compounds read low 0.956 | locus YPL204W, strain HRR25, active compounds read low 0.904 | locus YPL209C, strain IPL1, active compounds read low 0.975 | locus YPL256C, strain CLN2, active compounds read low 1.01 | locus YPR025C, strain CCL1, active compounds read low 0.974 | locus YPR106W, strain ISR1, active compounds read low 0.975 | locus YPR111W, strain DBF20, active compounds read low 0.969 | strain NNK1, active compounds read low 0.972 | strain TSCII, active compounds read low 0.966
